Shown are actives, neighbours in structure and some others; about 6.5% of the full set was active somewhere.
Vaccinia mCherry = inhibitors of vaccinia virus infection (mCherry reporter signal). Vaccinia virus mCherry reporter infection, fluorescence. Potency, µM (series often up to 36.5 µM), without a hit: at the top dose activity change, negative = inhibition, actives largely listed as inhibitors. 0.63% of 310,000 active. AID 720579; calls by dose curve; tested in A549 cells; note: potency is the fitted concentration of half-maximal effect; nearly all actives have a fitted effect of over 35% in size
HCMV inh = inhibitors of human cytomegalovirus | activity change, negative = inhibition, % at 57.5 µM | AID 1259415 | HFF cells, HCMV-luciferase reporter, 72 h; active compounds read low | 4.5% of 410,000 active; in the data active = activity change below about -60%; inconclusive = no clear call, values can overlap the other calls; inactive = above about -39%
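After 16 h attachment at 37C, HFF cells received test compound and HCMV-luciferase (1 PFU/cell); reporter luminescence read 72 h later, data normalized against buffer-only and known inhibitor Salinomycin.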
LASV entry inh = inhibitors of Lassa virus binding or cell entry; Potency, µM (titrated, usually from 37.9 µM), inactives show at the highest dose activity change, negative = inhibition, usual class: inhibitors; Lassa virus pseudotype entry inhibition, cell reporter; 1.2% of 300,000 active; calls by dose curve; tested in HEK293 cells; note: potency is the fitted concentration of half-maximal effect; nearly all actives have a fitted effect of over 50% in size
FMDV inh = foot and mouth disease virus antiviral activity | FMDV antiviral cell-based qHTS | Potency, µM (series often up to 57.9 µM), for the others: at the highest dose activity change, negative = inhibition, actives largely listed as inhibitors | 1.2% of 410,000 active; calls by dose curve; tested in HEK293T cells; note: read-out not given here; potency is the fitted concentration of half-maximal effect; nearly all actives have a fitted effect of over 45% in size
MARV entry inh = inhibitors of Marburg virus binding or cell entry; Marburg virus pseudotyped entry inhibition, cell reporter; Potency, µM (series often up to 37.8 µM), for inactives: at the top dose activity change, negative = inhibition, hits mostly inhibitors; 1.8% of 300,000 active; AID 540276; calls by dose curve; tested in HEK293 cells; note: potency is the fitted concentration of half-maximal effect
Vaccinia Venus = vaccinia inhibition (Venus reporter); Vaccinia virus Venus reporter expression, fluorescence; Potency, µM (top dose mostly 36.5 µM), inactives show at the top dose activity change, negative = inhibition, hits mostly inhibitors; 0.46% of 330,000 active; calls by dose curve; tested in A549 cells; note: potency is the fitted concentration of half-maximal effect; nearly all actives have a fitted effect of over 30% in size
* marks the source's active call; other numbers are inactive results; i = inactive; ? = inconclusive; nt = no result given; ! = a repeat was not active; [ ] = dose if it differs, or a comment. % is set by controls: 0 for no effect and ±100 for the full control effect.

SMILES	Vaccinia mCherry	HCMV inh	LASV entry inh	FMDV inh	MARV entry inh	Vaccinia Venus
COc1c(Cl)cc(Cl)cc1/C=C/C(=O)c1ccc(NC(=O)c2cccs2)cc1	11µM*	-99*	?	0%	11µM*	10µM*
N#Cc1nc(-c2ccco2)oc1N1CCN(c2ccccc2)CC1	nt	-65*	?	?	-18%	-15%
Cc1ccc(S(=O)(=O)N2CCN(CCc3ccccc3)CC2)c(C)c1	?	-65*	-5%	?	?	?
COC(=O)c1c(NC(=O)COC(=O)Cn2cnc3ccccc32)sc(C)c1C	-12%	2	3%	6%	10%[46.1 µM]	-17%
Cc1nc2c3cc(F)ccc3n(CCN3CCCCC3)c2s1	i	35	-29%[46.1 µM]	-22%	7.1µM*	-18%
COC(=O)c1c(NC(=O)/C=C/C(=O)O)sc(C)c1-c1ccc(C(C)C)cc1	-14%	?	5.6µM*	14µM*	-16%[46.1 µM]	-26%
O=C1/C(=C/c2ccccc2F)SC(=S)N1CC(=O)N1CCCCC1c1cccnc1 (centres undefined)	nt	-76*	nt	0%	nt	nt
Cc1nc2ccc(S(=O)(=O)N(CC(=O)Nc3cccc(C)c3C)Cc3ccccc3)cc2s1	-28%	-15	15%[46.1 µM]	-15%	nt	-22%
Cc1cc(NC(=O)n2ncc3c(C)cccc32)ccc1Br	-8%	87	3%[46.1 µM]	57%	17%[46.1 µM]	-9%
COc1cc(/C=C2/SC(=Nc3ccc(O)cc3)NC2=O)ccc1O	13µM*	-77*	nt	-4%	nt	44%
O=C(Nc1ncc(Cc2cccc(C(F)(F)F)c2)s1)c1ccc(-c2cccc([N+](=O)[O-])c2)o1	?	?	?	0%	16µM*	-28%
CCCS(=O)(=O)c1nc(S(=O)(=O)c2ccc(C)cc2)c(N2CCN(CC)CC2)s1	nt	-80*	nt	-2%	nt	nt
COc1ccc(-n2c(=O)c(-c3cn(C)c4ccccc34)nc3cnc(N4CCOCC4)nc32)cc1	nt	nt	nt	-5%	nt	nt
CCC1CN2CCc3cc(OC)c(OC)cc3C2CC1CC1NCCc2c1[nH]c1ccc(O)cc21 (centres undefined)	?	-99*	0.5µM*	?	0.22µM*	5.6µM*
C[n+]1c2n(c3ccccc31)N=C(c1ccc(-c3ccccc3)cc1)CS2	-24%	-99*	nt	?	nt	?
CCCc1nc2c(=O)n(C)c(=O)nc-2n(C)n1	?	-99*	1µM*	2.5µM*	?	1µM*
CCOC(=O)c1c(NC(=O)COc2cccc3c2CCN(C)C3=O)sc2c1CCC2	-17%	-63*	?	?	?	?
CC(CCN1CCc2nc(-c3ccccc3)c(-c3ccccc3)cc2C1)=NO[C@H](C)CN1CCCCc2nc(C)c(C)cc21	nt	nt	nt	nt	25%[14.2 µM]	nt
COC(=O)c1ccccc1-c1ccc(/C=N/Nc2nc(N3CCCC3)nc(N3CCCC3)n2)o1	-19%	-7	?	22µM*	?	-29%
CCOc1ccc(S(=O)(=O)/N=C(/c2ccccc2)N(C)C)cc1	nt	-12	nt	33%	nt	nt
O=C(COC(=O)c1ccccc1OCCOc1ccccc1)Nc1ccc(Br)cc1	-5%	nt	nt	nt	nt	-15%
CCC/C=N/NC(=O)CNC(=O)c1ccccc1Cl	-16%	-68*	6%[46.1 µM]	4%	5%[46.1 µM]	-16%
CC1=C/C(=N\OS(=O)(=O)c2ccccc2)C(C(C)C)=CC1=O	-20%	-82*	?	28µM*	?	-2%
COc1ccc2c(c1)c1c(c(=O)n(Cc3ccccc3)c(=O)n1CC(=O)NCc1ccc(C)cc1)n2C	-6%	10	29%[46.1 µM]	-13%	nt	-3%
COc1ccc(C(Nc2ccccn2)c2ccc3ccc(C)nc3c2O)cc1C (centres undefined)	-13%	-11	?	-25%	?	-8%
SMILES	Vaccinia mCherry	HCMV inh	LASV entry inh	FMDV inh	MARV entry inh	Vaccinia Venus
NC(=O)COC(=O)c1ccccc1OCC(=O)Nc1ccc(Br)cc1	-12%	nt	nt	nt	nt	-11%
Cc1cccc(NC(=S)N/N=C2\CC(C)(C)Oc3ccc(O)cc32)c1	?	-16	-9%[46.1 µM]	?	4.5µM*	-26%
COc1ccccc1C1CN(Cc2cn(C)nc2C)Cc2ccccc2O1 (centres undefined)	-10%	nt	nt	-11%	nt	-2%
CC(C)(C)c1csc(NC(=O)Cn2cnc3ccccc3c2=O)n1	i	37	-2%	-21%	-10%	-7%
COc1ccccc1CCNC(=O)c1ccc(OC)c(OC2CCN(C(C)C)CC2)c1	-19%	-62*	17%	-2%	29%	-13%
COc1ccc(O)c(/C=N/n2c(-c3ccco3)csc2=Nc2cccnc2)c1	-27%	40	?	?	-2%	-15%
Cc1ccc(C)c(S(=O)(=O)N2CCCC2CNC(=O)C(=O)NCCc2ccccc2)c1 (centres undefined)	-14%	-26	-1%[46.1 µM]	-23%	?	?
COC1=NS(=O)(=O)c2ccccc21	-8%	62	1%	-10%	-2%	-3%
Cc1ccc2oc(Nc3nc(-c4ccccc4)cc(=O)[nH]3)nc2c1	0%	-101*	-17%	?	?	-15%
C/C(CC(=O)Nc1ccc(Cl)c(C(F)(F)F)c1)=N\NC(=O)c1ccccc1O	10µM*	-80*	?	?	18µM*	?
Clc1cccc(N2CCN(c3c4c(nc5nncn35)CCC4)CC2)c1	?	-65*	9%[46.1 µM]	22µM*	?	-28%
COc1ccc(NC(=O)CSc2n[nH]c(C)c2[N+](=O)[O-])cc1	nt	-30	nt	0%	nt	nt
C=CC[C@@H]1C=C[C@@H](Oc2ccc(OC)cc2)[C@@H](CO)O1	nt	nt	nt	nt	-15%[14.2 µM]	nt
CCN(CC)c1ccc(S(=O)(=O)N(CC)CC)cc1NC(=O)C1CCCC1	-2%	12	7.9µM*	-6%	?	-13%
CCCn1c2ccccc2c2nnc(SCC(=O)Nc3cc(C)on3)nc21	nt	61	-1%	-1%	-3%	10µM*
Cc1ccccc1CN1Cc2cccc3c2[C@H](C=CC3)CC1=O	i	nt	nt	nt	nt	-10%
CCN(CC)c1ccc2nc3ccc(N)cc3[n+](-c3ccccc3)c2c1	i	nt	8.9µM*	?	?	i
CCCn1c(=O)n(-c2ccccc2)c(=O)c2sc3ccccc3c21	-10%	-5	1%[46.1 µM]	0%	0%[46.1 µM]	-9%
C=C(C)CCC(C)N1CCC(n2nccc2NC(=O)CCOc2ccccc2)CC1 (centres undefined)	-11%	-89*	?	-23%	-19%	-18%
C[C@@H]1[C@H](c2ccccc2)OCCS(=O)(=O)N1Cc1cccc(C(F)(F)F)c1	-15%	nt	nt	nt	nt	-11%
COc1ccc(N2C(=O)/C(=C/c3cc(C)n(-c4ccc(C)cn4)c3C)C(=O)NC2=S)c(OC)c1	nt	27	nt	32µM*	nt	nt
